Results taken from PubChem BioAssay (Tox21).
Several values for one entry are separate records, joined by “and”; a condition that tells them apart may be missing. Equal values may be shown once. Results filed as inconclusive are left out. More than one record can exist for a structure, and the calls need not agree. Activity calls are given as the source filed them. Unless noted, calls follow the shape of the dose curve; as a rule, active = well fitted curve in the direction sought with a large enough effect in the repeat runs; inconclusive = weak or mixed curves; inactive = no such curve, though single readings can be large; an effect the other way counts as inactive or inconclusive.

Key:
[1] = qHTS assay to identify small molecule antagonists of the vitamin D receptor (VDR) signaling pathway - cell viability counter screen (AID 743225); also: nearly all actives have a fitted effect of over 50% in size; also: potency is read from the fitted curve at half-maximal effect
How it was run: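 Read-out: CellTiter-Glo luminescence measured 30 min after reagent addition at room temperature. Cells were VDR-bla HEK 293T exposed 16 h at 37C, 5% CO2, to compound with 3 nM final calcitriol agonist.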

[2] = qHTS assay to identify small molecule agonists of the NFkB signaling pathway (AID 1159509; active = well fitted curve in the direction sought with a large enough effect in the signal ratio in the repeat runs, not every such curve was filed as active; the % refers to the signal ratio; also: % is scaled to controls: 0 for no effect and ±100 for the full control effect)
How it was run: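 Pathway activation was measured in ME-180 cells stably expressing beta-lactamase under NF-kB response element control. Substrate cleavage was read as the 460/530 nm emission shift after 5 hr compound incubation.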

[3] = qHTS assay to identify small molecule agonists of the NFkB signaling pathway - cell viability counter screen (AID 1159515; calls by dose curve; also: nearly all actives have a fitted effect of over 55% in size; also: potency is read from the fitted curve at half-maximal effect)
How it was run: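 Cells are seeded (2,000 NFkB-bla ME-180 per well), rested overnight, and dosed with DMSO-dissolved compounds for 5 hr at 37 C. Viability is then read by CellTiter-Glo luminescence after 30 min at room temperature.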

[4] = qHTS assay to identify small molecule agonists of the endoplasmic reticulum stress response signaling pathway (AID 1159516; active = well fitted activation curve with a large enough effect in the signal ratio in the repeat runs, not every such curve was filed as active; the % refers to the signal ratio; also: % is scaled to controls: 0 for no effect and ±100 for the full control effect)
How it was run: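 Cells are seeded at 1,500 per well and incubated overnight. Compounds in DMSO are added for 5 hr at 37 C, then beta-lactamase FRET substrate for 2 hr at room temperature, and fluorescence at 460 and 530 nm is measured.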

[5] = qHTS assay to identify small molecule antagonists of the retinoid-related orphan receptor gamma (ROR-gamma) signaling pathway - cell viability counter screen (AID 1159520); also: % is scaled to controls: 0 for no effect and ±100 for the full control effect; nearly all actives have a fitted effect of over 50% in size
How it was run: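 Tet-on ROR gamma CHO cells were given compounds for 2 hr, then doxycycline hyclate at 1 uM final, and incubated 16 hr at 37 C. Viability was measured as ATP content by CellTiter-Glo luminescence.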

[6] = qHTS assay to identify small molecule agonists of the AP-1 signaling pathway - cell viability counter screen (AID 1159525; calls by dose curve; also: nearly all actives have a fitted effect of over 55% in size)
How it was run: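 Same-well cytotoxicity counter screen of the Tox21 10K library in ME-180 cells. The readout is ATP-dependent luminescence after 5 h compound treatment. Data are normalised to DMSO and tetra n-octyl ammonium bromide controls.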

[7] = target: Retinoic acid receptor RXR-alpha (Homo sapiens) (UniProt P19793); assay: qHTS assay to identify small molecule agonists of the RXR signaling pathway (AID 1159527; calls by dose curve; also: % is scaled to controls: 0 for no effect and ±100 for the full control effect; nearly all actives have a fitted effect of over 35% in size)
Sequence of Retinoic acid receptor RXR-alpha (Homo sapiens) (P19793 whole entry, looked up): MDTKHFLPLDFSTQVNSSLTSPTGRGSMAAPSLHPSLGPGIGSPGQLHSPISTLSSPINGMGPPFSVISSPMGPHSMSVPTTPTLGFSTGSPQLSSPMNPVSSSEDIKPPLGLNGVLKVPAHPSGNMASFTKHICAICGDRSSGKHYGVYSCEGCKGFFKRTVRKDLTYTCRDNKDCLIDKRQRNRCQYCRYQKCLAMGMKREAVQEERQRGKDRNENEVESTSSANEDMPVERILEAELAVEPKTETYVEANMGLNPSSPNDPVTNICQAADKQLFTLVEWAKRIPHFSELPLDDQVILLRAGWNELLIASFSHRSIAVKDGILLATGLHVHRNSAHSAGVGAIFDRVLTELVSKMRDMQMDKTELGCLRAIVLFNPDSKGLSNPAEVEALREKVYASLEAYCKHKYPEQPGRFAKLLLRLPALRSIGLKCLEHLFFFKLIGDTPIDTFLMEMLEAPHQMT
How it was run: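 Read-out: beta-lactamase FRET ratio (405 nm excitation, 460 and 530 nm emission) after 2 hr substrate loading at room temperature. Cells were RXR-alpha-UAS-bla HEK 293T treated with compounds for 16 hr in 2% charcoal-stripped FBS medium.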

[8] = qHTS assay to identify small molecule agonists of the RXR signaling pathway - cell viability counter screen (AID 1159529); also: nearly all actives have a fitted effect of over 50% in size; also: potency is read from the fitted curve at half-maximal effect
How it was run: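 HEK 293T RXRa-bla cells, 2% CS-FBS; 5 h settle; cpd 16 h 37 C, 5% CO2; CellTiter-Glo 30 min RT, luminescence. Tetraoctyl ammonium bromide as positive control.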

[9] = qHTS assay to identify small molecule antagonists of the retinoid acid receptor (RAR) signaling pathway - cell viability counter screen (AID 1159551); also: % is scaled to controls: 0 for no effect and ±100 for the full control effect; nearly all actives have a fitted effect of over 35% in size
How it was run: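 Cells (C3RL4) are plated, incubated overnight, dosed with compound in DMSO, then given retinol at 1 uM final. After 6 h at 37 C, CellTiter-Glo is added and luminescence read following 30 min at room temperature.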

[10] = qHTS assay to identify small molecule antagonists of the retinoic acid receptor (RAR) signaling pathway (AID 1159552; also: nearly all actives have a fitted effect of over 50% in size; also: potency is read from the fitted curve at half-maximal effect)
How it was run: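 Cells of the C3RL4 line were seeded, incubated overnight, then dosed with compounds in DMSO followed immediately by retinol (1 uM final). Six hours later luciferase detection reagent went in; signal was measured after 30 min at RT.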

[11] = qHTS assay to identify small molecule agonists of the retinoic acid receptor (RAR) signaling pathway (AID 1159553); conditions: C3RL4 RARE luciferase reporter, agonist, 6 h; also: potency is read from the fitted curve at half-maximal effect
How it was run: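 Seed C3RL4 reporter cells at 1,000 per well and incubate overnight at 37 C. Add compounds in DMSO, incubate 6 hr. Add luciferase reagent, wait 30 min at room temperature, read luminescence.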

[12] = target: Nuclear receptor ROR-gamma (Homo sapiens) (UniProt P51449); assay: qHTS assay to identify small molecule antagonists of the retinoid-related orphan receptor gamma (ROR-gamma) signaling pathway (AID 1159521; also: nearly all actives have a fitted effect of over 50% in size; also: potency is read from the fitted curve at half-maximal effect)
How it was run: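 CHO Tet-on RORγ, RORE-luc reporter. Cpd 2 h pre-incubation, then dox hyclate 1 uM final, 16 h, 37 C/5% CO2. ONE-Glo luminescence; decrease = antagonist.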

[13] = qHTS assay to identify small molecule agonists of the AP-1 signaling pathway (AID 1159526; calls by dose curve; also: % is scaled to controls: 0 for no effect and ±100 for the full control effect)
[14] = qHTS assay to identify small molecule agonists of the endoplasmic reticulum stress response signaling pathway - cell viability counter screen (AID 1159517; calls by dose curve; also: nearly all actives have a fitted effect of over 50% in size; also: potency is read from the fitted curve at half-maximal effect)
How it was run: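 In parallel with the ESRE reporter read, cytotoxicity was scored by CellTiter-Glo luminescence (30 min, room temperature) on HeLa ESRE-bla cells dosed for 5 hr.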

[15] = qHTS assay to identify small molecule antagonists of the estrogen related receptor (ERR) signaling pathway (AID 1224819)
How it was run: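 qHTS in ERR cells, 2,000/well, 1536 format. Cpd (DMSO) added after 6 h settle, 18 h 37 C. One-Glo luminescence, 30 min RT.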

[16] = qHTS assay to identify small molecule agonists of the estrogen related receptor (ERR) signaling pathway (AID 1224820); also: % is scaled to controls: 0 for no effect and ±100 for the full control effect
How it was run: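 An ERR cell line provided by NTP was seeded at 2,000 cells per well and allowed to settle for 6 h before compounds in DMSO were added. After 18 h at 37 C, luciferase activity was measured by One-Glo luminescence.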

[17] = system: estrogen-related receptor alpha (ERRalpha) with PGC-1alpha coactivator, human; assay: qHTS assay to identify small molecule antagonists of the estrogen related receptor signaling pathway with the pleiotropic PPARgamma coactivator (PGC) (AID 1224821; calls by dose curve)
How it was run: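 A PGC/ERR cell line supplied by NTP is seeded, allowed 6 h at 37 C, and treated with test compounds in DMSO for 18 h. Signal is then measured as luciferase luminescence using One-Glo.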

[18] = qHTS assay to identify small molecule agonists of the estrogen related receptor signaling pathway with the pleiotropic PPARgamma coactivator (PGC) (AID 1224823); also: % is scaled to controls: 0 for no effect and ±100 for the full control effect
How it was run: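 Compounds dissolved in DMSO are added by pin tool to PGC/ERR cells that have settled for 6 h, and incubation continues 18 h at 37 C. Reporter output is measured as One-Glo luminescence.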

[19] = qHTS assay to identify small molecule antagonists of the estrogen related receptor (ERR) signaling pathway - cell viability counter screen (AID 1224818); also: % is scaled to controls: 0 for no effect and ±100 for the full control effect
How it was run: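 ERR cells, 2,000/well; 6 h settle at 37 C/5% CO2; compound pin transfer (DMSO); 17.5 h at 37 C; CellTiter-Fluor, 30 min, fluorescence read.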

[20] = qHTS assay to identify small molecule antagonists of the estrogen related receptor signaling pathway with the pleiotropic PPARgamma coactivator (PGC) cell viability counter screen (AID 1224822)
How it was run: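 Multiplexed viability counter screen run in PGC/ERR cells treated with compounds for 17.5 h at 37 C; live-cell protease signal measured by CellTiter-Fluor fluorescence.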

[21] = activation: at 73.3 µM (top of the series) unless noted

COP(=S)(OC)Oc1cc(Cl)c(Cl)cc1Cl
inactive: Potency [1] | outcome [2] | Potency [3] | outcome [4] | Potency [5] | Potency [6] | Potency [7] | Potency [8] | Potency [9] | Potency [10] | Potency [11, 21]

c1ccc(NNc2ccccc2)cc1
inactive: Potency [1] | outcome [2] | Potency [3] | outcome [4] | Potency [12] | Potency [6] | outcome [13] | Potency [7] | Potency [8] | Potency [9] | Potency [10]

CCCCN(CCCC)N=O
inactive: Potency [1] | outcome [2] | Potency [3] | outcome [4] | Potency [5] | Potency [12] | Potency [6] | outcome [13] | Potency [7] | Potency [8] | Potency [9]

CCOCN(C(=O)CCl)c1c(C)cccc1CC
inactive: Potency [1] | outcome [2] | Potency [3] | Potency [14] | Potency [6] | outcome [13] | Potency [8] | Potency [9] | Potency [11, 21]
active: Potency [12] 45.9 µM and 27.3 µM

Oc1c(Cl)c(Cl)c(Cl)c(Cl)c1Cl
active: Potency [12] 54.5 µM
inactive: Potency [1] | outcome [2] | Potency [3] | Potency [14] | Potency [5] | Potency [6] | outcome [13] | Potency [8] | Potency [9] | Potency [10] | Potency [11, 21]

CNC(=O)N(C)c1nnc(C(C)(C)C)s1
inactive: Potency [1] | Potency [3] | outcome [4] | Potency [14] | Potency [5] | Potency [12] | Potency [6] | outcome [13] | Potency [7] | Potency [8] | Potency [9] | Potency [10] | Potency [11, 21]

COC(=O)c1sccc1S(=O)(=O)NC(=O)Nc1nc(C)nc(OC)n1
inactive: Potency [1] | outcome [2] | Potency [3] | outcome [4] | Potency [5] | Potency [6] | outcome [13] | Potency [7] | Potency [8] | Potency [9] | Potency [10] | Potency [11, 21]

N#Cc1cc(Br)c(O)c(Br)c1
active: Potency [12] 27.3 µM and 37.1 µM | Potency [8] 11 µM and 13.3 µM
inactive: outcome [2] | outcome [4] | Potency [14] | Potency [6] | outcome [13] | Potency [7] | Potency [9] | Potency [10] | Potency [11, 21]

C[C@]12CCC(=O)C[C@@H]1CC[C@@H]1[C@@H]2CC[C@]2(C)[C@@H](O)CC[C@@H]12
inactive: Potency [1] | outcome [2] | Potency [3] | outcome [4] | Potency [5] | Potency [6] | Potency [8] | Potency [9] | Potency [11, 21]
42.7 µM (active) and inactive: Potency [10]

C=C(C)[C@H]1Cc2c(ccc3c2O[C@@H]2COc4cc(OC)c(OC)cc4[C@@H]2C3=O)O1
inactive: Potency [1] | outcome [2] | Potency [3] | outcome [4] | Potency [6] | outcome [13] | Potency [8] | Potency [11, 21] | Potency [16] | outcome [18]
active: Potency [12] 34.8 nM and 770 nM and 10.6 nM | Potency [15] 81 nM | Potency [17] 36.1 nM

Cc1ccc(N)c(N)c1
active: Potency [11, 21] 1.54 µM and 1.22 µM
inactive: Potency [1] | outcome [2] | outcome [4] | Potency [14] | Potency [12] | Potency [6] | outcome [13] | Potency [8] | Potency [9] | Potency [10]

CCOc1cc(C=O)ccc1O
inactive: Potency [1] | outcome [2] | Potency [3] | outcome [4] | Potency [12] | Potency [6] | outcome [13] | Potency [8] | Potency [9] | Potency [10] | Potency [11, 21]

O=c1oc2ccccc2c(O)c1C(CC(O)c1ccc(-c2ccc(Br)cc2)cc1)c1ccccc1 (stereo unspecified)
inactive: outcome [2] | Potency [3] | Potency [6] | Potency [9]
active: Potency [12] 57.9 µM

O=C(Nc1ccc(Br)cc1)c1cc(Br)cc(Br)c1O
active: Potency [1] 1.95 µM | Potency [3] 13.8 µM and 49 µM | Potency [14] 8.68 µM and 1.95 µM and 5.35 µM | Potency [12] 13.6 µM and 10.9 µM | Potency [8] 24.5 µM
inactive: outcome [2] | Potency [6] | outcome [13] | Potency [9] | Potency [10] | Potency [11, 21]

O=C1C=CC(=O)C=C1
inactive: Potency [1] | outcome [2] | Potency [3] | Potency [12] | Potency [6] | outcome [13] | Potency [7] | Potency [8] | Potency [9] | outcome [19] | Potency [20]

Cc1ccccc1[N+](=O)[O-]
inactive: Potency [1] | outcome [2] | Potency [3] | outcome [4] | Potency [5] | Potency [12] | Potency [6] | outcome [13] | Potency [7] | Potency [8] | Potency [9] | Potency [10] | activation ([11]; at 73.3 µM (top of the series)) 1.75%
active: activation [11, 21] 0.464% [at 94.8 µM]

c1cc(OCC2CO2)ccc1Cc1ccc(OCC2CO2)cc1 (stereo unspecified)
inactive: Potency [1] | outcome [2] | Potency [3] | Potency [14] | Potency [5] | Potency [12] | Potency [6] | Potency [8] | Potency [9] | Potency [10] | Potency [11, 21]

Cc1cc(C)cc(C)c1
inactive: Potency [1] | Potency [3] | outcome [4] | Potency [12] | Potency [6] | outcome [13] | Potency [7] | Potency [8] | Potency [9] | Potency [10] | Potency [11, 21]

CCCCCCOC(=O)c1ccccc1C(=O)OCCCCCC
inactive: Potency [1] | Potency [3] | outcome [4] | Potency [5] | Potency [12] | Potency [6] | outcome [13] | Potency [7] | Potency [8] | Potency [9] | Potency [10] | Potency [11, 21]

O=Cc1ccco1
inactive: Potency [1] | Potency [3] | outcome [4] | Potency [14] | Potency [12] | Potency [6] | outcome [13] | Potency [7] | Potency [8] | Potency [9] | Potency [10] | Potency [11, 21]

Brc1ccc(Oc2cc(Br)c(Br)cc2Br)c(Br)c1
inactive: Potency [1] | Potency [3] | outcome [4] | Potency [14] | Potency [5] | Potency [12] | Potency [6] | outcome [13] | Potency [7] | Potency [9] | Potency [10] | Potency [11, 21]
active: Potency [8] 17.4 µM
